In PubChem BioAssay AID2314 (National Center for Advancing Translational Sciences (NCATS), 2010):
Screen size: about 300,000 compounds; about 37,000 (12%) were called active. This is one part of a sample in which actives are shown more often than they occur. Cut-off read from the data, not from the text of the source: active = max response mostly above about 13% (no sharp cut-off); inactive = mostly below about 14%.

Experiment: Cycloheximide Counterscreen for Small Molecule Inhibitors of Shiga Toxin; note: read at 38.3 µM for the half of the compounds with a filed dose; 0% is about no effect
Settings: cell reporter, cycloheximide protein synthesis inhibition counterscreen; stronger effect = higher value

| Compound | max response |
| --- | --- |
| c1ccc(CSCCc2ccncc2)cc1 | 7.75% (inactive) |
| CC(Cc1cccs1)N(Cc1ccc(Cl)cc1)C(=O)c1ccncc1 (stereo not given) | -4.21% (inactive) |
| c1ccc(C(c2ccccc2)N2CCN(Cc3nnnn3C3CCCCC3)CC2)cc1 | -1.95% (inactive) |
| O=c1oc(-c2ccccc2NS(=O)(=O)c2ccc(Cl)cc2)nc2ccccc12 | -0.333% (inactive) |
| COc1ccc(/C=C/C(=O)Nc2ccc(C)cc2)cc1S(=O)(=O)N1CCOCC1 | 10.5% (inactive) |
| O=C1CCC(=O)N(O)CCCCCNC(=O)CCC(=O)N(O)CCCCCNC(=O)CCC(=O)N(O)CCCCCN1 | -3.2% (inactive) |
| CN(C)CCN(Cc1ccccc1)S(=O)(=O)c1csc(C(N)=O)c1 | -8.34% (inactive) |
| Cc1cc2ccccn2c1C(=O)c1cccc(F)c1 | -1.02% (inactive) |
| CC1CCN(c2ccc(C(=O)Nc3nnc(C4CC4)s3)cc2[N+](=O)[O-])CC1 | -2.98% (inactive) |
| CC(C)c1ccc(/C=C/C(=O)NNC(=O)c2cccnc2)cc1 | 10.9% (inactive) |
| COC(=O)c1ccc(/C=N/NC(=O)C(=O)N2CCCCCC2)cc1 | -2.86% (inactive) |
| O=C(CN1CCN(c2ccccn2)CC1)Nc1ccc(Br)cc1 | -4.91% (inactive) |
| COc1ccc(C(=O)CCC(=O)Nc2ccc(Cl)cc2)cc1 | 0.287% (inactive) |
| Cc1ccc(-c2ccc(/C=N/NC(=O)CN3CCOCC3)o2)cc1[N+](=O)[O-] | 12.3% (inactive) |
| CCO[C@H]1OC(C(=O)N2CCN(Cc3ccccc3)CC2)=C[C@@H](c2cn(C(C)=O)c3ccccc23)[C@@H]1CCCO | -1.61% (inactive) |
| COc1ccc2c(c1)c1nc3n(c(=O)c1n2CC(=O)Nc1ccccc1)CCS3 | -2.14% (inactive) |
| C=CCN(c1ccc(C(=O)Nc2cc(C)cc(C)c2)cc1)S(C)(=O)=O | 12.7% (active) |
| Cc1cccc(NC(=S)NCCN(C2CCCCC2)C2CCCC2)c1 | -7.35% (inactive) |
| CN1C(=O)c2ccc(NC(=O)C3CCCCC3)cc2C1=O | 1.88% (inactive) |
| COc1cc(NC(=S)NCc2ccco2)c(OC)cc1Cl | -2.3% (inactive) |
| OC(COc1ccc(Br)cc1)CN1CCCC1 (stereo not given) | -1.85% (inactive) |
| CCOC(=O)/C(C#N)=C/c1ccc(N2CCN(Cc3ccccc3)CC2)cc1 | 10.2% (active) |
| COc1ccccc1C(=O)NCc1nnc(SC(C)C(=O)Nc2nccs2)n1C (stereo not given) | 2.76% (inactive) |
| CCOC(=O)c1sc(/N=C/Nc2nc(C)c(C(=O)OCC)s2)nc1C | 10.8% (inactive) |

| Compound | max response |
| --- | --- |
| CCCC(=O)N1c2ccccc2NC2=C(C(=O)CCC2)C1c1ccc(F)cc1 (stereo not given) | -1.45% (inactive) |
| Cc1cccc(C)c1NC(=S)N1CCCCCC1 | -7.53% (inactive) |
| c1ccc(-c2nc(NCc3ccco3)c3ccccc3n2)cc1 | 16.8% (active) |
| Cc1oc2c(F)c(F)c(F)c(F)c2c1S(=O)(=O)Nc1cccc(C(F)(F)F)c1 | 2.32% (inactive) |
| O=C(NCCC1=CCCCC1)c1ccc(Cl)c([N+](=O)[O-])c1 | 39.2% (active) |
| O=C(CCc1c[nH]c2ccccc12)NCCOc1ccccc1 | 25.1% (inactive) |
| CCn1cc(C(=O)NCC(=O)NC(C)(C)CO)c(=O)c2cc3c(cc21)OCO3 | 1.3% (inactive) |
| O=C(NCc1ccco1)c1sc2cccc(F)c2c1Cl | 24.8% (active) |
| CC(=O)Nc1ccc(NC(=O)CN2CCCC(C)C2)c(Cl)c1 (stereo not given) | 22.7% (active) |
| Cc1nnsc1C(=O)N/N=C/c1ccccc1Cl | -0.513% (inactive) |
| Cc1ccc(C(=O)Nc2c(C#N)c(C)c(C)n2Cc2ccccc2)cc1 | -2.66% (inactive) |
| CCCCCc1ccc(-c2cn(Cc3ccc4ccccc4c3)nn2)cc1 | -2.64% (inactive) |
| CNC(=S)N/N=C/c1ccc(OCc2ccccc2)c(Br)c1 | -5.52% (inactive) |
| CC(=O)NS(=O)(=O)c1ccc2c(c1)Cc1cc(S(=O)(=O)NC(C)=O)ccc1-2 | -0.942% (inactive) |
| O=C1C2C3C=CC(C4CC34)C2C(=O)N1/N=C/c1ccc(-c2ccccc2[N+](=O)[O-])o1 (stereo not given) | 13.3% (active) |
| COc1ccc(NC(=O)c2sccc2SCC#N)cc1 | 40% (active) |
| S=C(NCc1ccc2c(c1)OCO2)NCc1ccco1 | 28.4% (active) |
| CN(CCO)c1ccc(/C=N/Nc2nncc3ccccc23)cc1 | 26.2% (active) |
| Cc1cccc(NS(=O)(=O)c2ccc(C(=O)NCC(C)(C)N3CCOCC3)cc2)c1C | -1.4% (inactive) |
| O=C(Nc1ccc(Cl)cc1)c1ccsn1 | 50.1% (active) |
| CCSc1nnc(SCC(=O)NNC(=O)c2ccccc2F)s1 | 6.26% (inactive) |
| O=C1c2ccccc2C(=O)N1CCC(O)C[N+](=O)[O-] (stereo not given) | -2.75% (inactive) |
| COc1ccc(OC)c(CNC(=O)c2cc(=O)[nH]c3ccc(S(=O)(=O)N4CCCC4)cc23)c1 | 11.5% (inactive) |
| Cc1ccc(C)c(S(=O)(=O)N2CCCOC2CNC(=O)C(=O)NC2CCCCC2)c1 (stereo not given) | 7.6% (inactive) |

| Compound | max response |
| --- | --- |
| Cc1ccc(-c2cc(=O)c3ccc(F)cc3[nH]2)cc1 | 6.8% (active) |
| CC1CC2=C(CC1/C=N/NC(N)=S)C(C)(C)CCC2 (stereo not given) | -1.08% (inactive) |
| CCN(CC)c1ccc(NC(=O)c2ccc(Cl)nc2)cc1 | 16.7% (active) |
| CCOC(=O)c1ccc(NC(=S)N2CCN(c3ccccn3)CC2)cc1 | -2.76% (inactive) |
| CCc1nc(N2CCN(c3nc(C)cc(C)n3)CC2)c2oc3ccccc3c2n1 | 2.99% (inactive) |
| Cc1cccc([C@@H]2[C@@H]3C(=O)N(Cc4ccccc4)C(=O)[C@@H]3[C@]3(C)C(=O)N(c4ccc(Br)cc4)C(=O)N23)c1 | 7.73% (inactive) |
| CC1CCN(C(=O)c2ccc(S(=O)(=O)Cc3cc(F)ccc3F)c([N+](=O)[O-])c2)CC1 | 0.662% (inactive) |
| Cc1ccc(CNC(=O)C(=O)c2cn(CC(=O)N3CCOCC3)c3ccccc23)cc1 | 17.6% (active) |
| CC(=O)N1CCN(CC(c2ccccc2)c2ccccc2)CC1 | -2.13% (inactive) |
| Cc1cnc(C(=O)Oc2cccc(Cl)c2Cl)cn1 | -2.93% (inactive) |
| COc1cc(C(O)c2nc3ccccc3n2C)cc(OC)c1OC (stereo not given) | 0.887% (inactive) |
| Cc1cc(C(=O)OCC(=O)N2c3ccccc3NC(=O)C2(C)C)c(C)n1-c1ccccc1 | -2.79% (inactive) |
| Cc1cc2cc3c(cc2nc1SCC(=O)Nc1c(C)cccc1C)CCC3 | 0.976% (inactive) |
| COC(=O)C1=C(Nc2ccc(C)cc2)C=C(C)C(C(=O)OC)C1c1ccc(F)cc1 (stereo not given) | 10.3% (inactive) |
| O=C(CN1C(=O)NC(Cc2ccccc2)(Cc2ccccc2)C1=O)NCC1CCCCC1 | -2.12% (inactive) |
| COc1ccccc1-c1noc(CSc2nc(C)cc(=O)[nH]2)n1 | 1.82% (inactive) |
| O=C(OCC(=O)N1CCN(C(=O)c2ccco2)CC1)c1cccc(O)c1 | 5.85% (active) |
| COc1ccccc1/C=N/N1CCN(Cc2ccccc2Cl)CC1 | 1.31% (inactive) |
| CCN(CC)S(=O)(=O)c1ccc(N(C)Cc2cccc(OC)c2OC)nc1 | 10.4% (inactive) |
| CCCOC(=O)c1cc2ccccc2oc1=O | 11.4% (inactive) |
| CCN1C(=O)/C(=c2\s/c(=C3\Sc4ccccc4N3C)c(=O)n2C)N(C)C1=S | 22.3% (active) |
| Cc1ccc(CSCCNC(=O)CN(c2ccc(F)cc2)S(C)(=O)=O)cc1 | -2.68% (inactive) |
| O=C(CN1C(=O)/C(=C\c2ccccc2F)SC1=S)Nc1nc2ccccc2s1 | 47.4% (active) |
| CCN1CCCC1CNC(=O)c1cc2cc(OC)c(OC)cc2[nH]1 (stereo not given) | -3.29% (inactive) |

| Compound | max response |
| --- | --- |
| Cn1c(CCN2CCCC2)nc2cc(NS(=O)(=O)c3ccccc3)ccc21 | 9.99% (inactive) |
| CCOC(=O)c1cnc(Nc2nc3ccccc3o2)nc1CSC(=S)N1CCCCC1 | 10.5% (inactive) |
| CCOC(=O)C1CCCN(S(=O)(=O)c2ccc3c(c2)C(C)(C)C(=O)N3C)C1 (stereo not given) | -2.15% (inactive) |
| COCCNc1ncnc2c1nc1n2CCCC1 | -3.81% (inactive) |
| Cc1cccc(Oc2c([N+](=O)[O-])c(=O)n(C)c3ccccc23)c1 | 6.49% (inactive) |
| CC(=O)Oc1cccc(N2C(=O)C3CC=C(Cl)CC3C2=O)c1 (stereo not given) | -3.93% (inactive) |
| Oc1ccccc1N1CCN(C(=S)NCc2ccccc2)CC1 | 31.8% (active) |
| O=C(Nc1ccccc1Cl)NC1(C(=O)N2CCOCC2)CCCCC1 | -1.76% (inactive) |
| COc1ccc(Cc2nnc(SCC(=O)Nc3ccc(C)c(C)c3)o2)cc1OC | -0.716% (inactive) |
| CN(C)c1ccc(N/C=C/C(=O)C(F)(F)F)cc1 | 55.6% (active) |
| CCC(=O)c1ccc(N2CCN(C(=O)c3cc([N+](=O)[O-])ccc3F)CC2)c(F)c1 | -0.539% (inactive) |
| Cc1cc(C)c2nc(NC(=O)C3CCCO3)sc2c1 (stereo not given) | 44.3% (active) |
| CC[C@H](C)[C@H](NC(=O)[C@@H](N)CCC(=O)O)C(=O)N[C@@H](CC(C)C)C(=O)N[C@@H](CC(=O)O)C(=O)N[C@H](C(=O)N1CCC[C@H]1C(=O)N[C@@H](CO)C(=O)N[C@H](C(=O)O)[C@@H](C)O)C(C)C | 0.56% (inactive) |
| CC1(C)CC(=O)C2=C(C1)Nc1cc(C(=O)c3ccccc3)ccc1NC2c1ccccn1 (stereo not given) | 5.93% (inactive) |
| NC(=S)N/N=C/c1ccc([N+](=O)[O-])cc1 | 2.05% (inactive) |
| COC(=O)CN1C(=O)[C@H]2[C@@H](C3CC3)N3C(=O)CN(Cc4ccc(-c5ccccc5)cc4)C(=O)[C@@]3(Cc3ccccc3)[C@H]2C1=O | -3.99% (inactive) |
| COc1ccc(NC(=O)CSc2nc3ccccc3c(=O)n2C)cc1 | -4.03% (inactive) |
| O=C(NCc1ccccn1)c1cc2ccccc2oc1=O | 36% (active) |
| O=C(N/C(=C\c1ccc(F)cc1)C(=O)N1CCCCCC1)c1ccccc1 | -2.25% (inactive) |
| COc1ccc(C(=O)NCc2cn3ccccc3n2)cc1 | -1.44% (inactive) |
| Cc1cnc(C(=O)OCc2c(C)cc(C(C)(C)C)cc2C)cn1 | -3.25% (inactive) |
| Cc1ccc(-c2csc(NC(=O)Cn3[nH]c(=O)c4ccccc4c3=O)n2)cc1 | 11.5% (inactive) |
| COC(=O)Cc1cnc(NC(=O)CSc2nc(C(C)C)cc(=O)[nH]2)s1 | -1.1% (inactive) |
